Gal4-VP16 FLuc = counter-screen for ROR gamma inhibitors: Gal4-VP16 reporter. Drosophila S2 Gal4-VP16 UAS-luciferase, luminescence, 20 h. Potency, µM (titrated, usually from 53.6 µM), actives largely listed as inhibitors. 310,000 compounds, 3.5% hits. AID 2546;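 further: Gal4-VP16 expression switched on by copper sulfate through the metallothionein promoter; nearly all actives have a fitted effect of over 50% in size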
RORgamma inh = blocks mouse ROR gamma transcriptional activity; P51450; Potency, µM (highest dose often 53.6 µM), actives largely listed as inhibitors; 310,000 compounds, 5.4% hits; Drosophila S2 Gal4-RORgamma UAS-luciferase reporter, 20 h; further: nearly all actives have a fitted effect of over 60% in size
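Using a luciferase readout, inhibitors were identified by reduced reporter activity in Drosophila cells coexpressing a copper-inducible Gal4–ROR gamma fusion and UAS-driven Photinus luciferase, incubated 20 hr after 700 uM copper sulfate.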
TrxR1 substrate = substrates of rat thioredoxin reductase 1; O89049; purified TrxR1 substrate turnover, NADPH consumption readout; Potency, µM (highest dose often 114 µM); AID 588456; 390,000 compounds, 0.01% hits; further: nearly all actives have a fitted effect of over 50% in size
Target sequence (O89049 whole entry, looked up): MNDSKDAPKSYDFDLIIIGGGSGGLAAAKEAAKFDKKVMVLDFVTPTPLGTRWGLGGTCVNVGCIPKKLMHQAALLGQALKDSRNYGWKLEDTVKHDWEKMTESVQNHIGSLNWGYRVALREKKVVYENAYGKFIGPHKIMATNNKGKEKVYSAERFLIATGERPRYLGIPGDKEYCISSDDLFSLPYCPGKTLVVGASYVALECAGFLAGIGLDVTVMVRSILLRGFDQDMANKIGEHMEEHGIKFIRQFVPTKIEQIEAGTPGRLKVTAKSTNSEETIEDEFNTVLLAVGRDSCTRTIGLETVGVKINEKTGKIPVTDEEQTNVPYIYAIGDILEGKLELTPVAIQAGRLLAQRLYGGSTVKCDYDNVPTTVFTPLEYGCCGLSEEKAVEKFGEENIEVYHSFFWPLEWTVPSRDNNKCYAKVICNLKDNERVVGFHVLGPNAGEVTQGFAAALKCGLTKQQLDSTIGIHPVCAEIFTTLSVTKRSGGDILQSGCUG
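Rat TrxR1, dispensed at 90 nM, was prereduced with 400 uM NADPH (final) for 5 min at ~22 deg C, then incubated with compound 15 min before 400 uM selenite. A first-read NADPH fluorescence drop versus no-compound background flagged substrates.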
GALK inhibitor = blocks human galactokinase activity; Purified GALK, Kinase-Glo residual ATP luminescence; Potency, µM (top dose mostly 57.5 µM), most hits filed as inhibitors; 270,000 compounds, 0.007% hits; AID 1868
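Compounds were pin-transferred into ATP buffer (35 uM final), then GALK plus galactose (5 nM, 100 uM final) was added. After 1 h at room temperature, Kinase-Glo Plus was added and luminescence read after 10 min.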
Coupling enz = coupling enzyme interference in Giardia aldolase counter-screen. coupling enzyme system counterscreen, AmpLite Red fluorescence. 290,000 compounds, 0.67% hits. activity change, negative = inhibition, % at 58.2 µM, hits read low; in the data active means activity change below about -30%
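Counterscreen of the coupled detection system alone, without aldolase: glyceraldehyde-3-phosphate coupling enzymes plus AmpLite Red readout. Compounds at 57.5 uM final, 10 min RT preincubation, 20 min RT reaction, fluorescence 525/598 nm.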
TrxR1 inh = rat TrxR1 inhibition; O89049; recombinant rTrxR1, NADPH fluorescence consumption, selenite substrate; Potency, µM (doses to about 114 µM), most hits filed as inhibitors; 390,000 compounds, 1% hits; further: nearly all actives have a fitted effect of over 65% in size
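Rat TrxR1 (90 nM in the dispensed reagent) was pre-reduced with 400 uM NADPH for 5 min at room temperature, then incubated with compound for 15 min. After 400 uM selenite was added, NADPH fluorescence (Ex 340/Em 450 nm) was followed for 8 min.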
Each line names hits and unclear results; the compound was inactive in the other large screens; ! = repeats disagree. This is a sample that favours compounds with a hit; in the whole collection about 5.9% have one here. Unless noted, the call rests on the fitted dose curve; in most records, active means well fitted curve in the direction sought with a large enough effect; inconclusive means small, poorly fitted or top-dose-only effect, or another doubt; inactive means no such curve, though single readings can be large; an effect the other way counts as inactive or inconclusive.

COC(=O)c1cccc(-c2ccc(C(c3c(C)[nH][nH]c3=O)c3c(C)[nH][nH]c3=O)o2)c1	RORgamma inh 11.2µM, Coupling enz -45.5
CCOC(=O)c1c(C)oc2c1c(C=NCC1CCCO1)c(O)c1ccccc12 (stereo unspecified)	none
O=C(O)CN(CCN(CC(=O)O)CC(=O)O)CC(=O)O	none (no result: TrxR1 substrate, GALK inhibitor, TrxR1 inh)
Cc1ccc(/C(N)=N/OC(=O)c2ccc(C)cc2Cl)cc1	Gal4-VP16 FLuc 10µM, RORgamma inh 4.47µM
CC1=C(C(=O)OCc2ccccc2)C(c2ccc([N+](=O)[O-])cc2)NC(=O)N1CCCCCC(=O)O (stereo unspecified)	RORgamma inh 10µM (no result: GALK inhibitor)
Cc1cccc(C)c1NC(=S)N1CCC(c2ccccc2)C1 (stereo unspecified)	Gal4-VP16 FLuc 35.5µM, RORgamma inh 15.8µM
O=C(Nc1ccc([N+](=O)[O-])cc1)C1COc2ccccc2O1 (stereo unspecified)	none
CN1/C(=C\C=O)C(C)(C)c2ccccc21	RORgamma inh inconclusive
COC(=O)c1ccc(NC(=O)CSc2nc(=O)n3cccc(C)c3n2)cc1	none (no result: Gal4-VP16 FLuc, RORgamma inh, GALK inhibitor, Coupling enz)
COc1ccc(C(=O)On2c(-c3ccc(Br)cc3)nc3ccccc3c2=O)cc1	Gal4-VP16 FLuc 5µM, RORgamma inh 7.1µM
COCCN1CCN(C(=O)C2CCC(=O)N(CCCc3ccccc3)C2)CC1 (stereo unspecified)	TrxR1 inh inconclusive (no result: Coupling enz)
Cc1ccc(-n2c(NN)nc3ccccc3c2=O)c(C)c1	Gal4-VP16 FLuc 20µM, RORgamma inh inconclusive
COCCCNC(=S)N/N=C/c1ccccc1O	Gal4-VP16 FLuc 3.55µM, RORgamma inh 0.562µM (no result: GALK inhibitor)
O=C(Nc1nncs1)c1cc2c(s1)CCC2	RORgamma inh inconclusive
CCNC(=S)N/N=C/c1ccccc1[N+](=O)[O-]	Gal4-VP16 FLuc inconclusive, RORgamma inh 4.5µM
COc1ccc(C(=O)N/N=C/c2sc(=O)n(Cc3cccc(C(=O)O)c3)c2Cl)cc1	TrxR1 inh 79µM (no result: GALK inhibitor)
CC(=O)Nc1ccc(NC(=O)C(NS(=O)(=O)c2ccc(Br)s2)c2ccccc2)cc1 (stereo unspecified)	none (no result: Gal4-VP16 FLuc, RORgamma inh, GALK inhibitor, Coupling enz)
COc1ccc(-c2nc(CNC(=O)NC3CCCCC3)c(C)o2)c(OC)c1	none (no result: Gal4-VP16 FLuc, RORgamma inh, GALK inhibitor, Coupling enz)
O=[N+]([O-])c1ccc(C2Oc3ccccc3C3CC(c4ccccc4)=NN32)s1 (stereo unspecified)	Gal4-VP16 FLuc inconclusive, RORgamma inh 11µM (no result: TrxR1 substrate, TrxR1 inh)
C/C(=N\NC(=O)c1ccccc1)c1cc2cc([N+](=O)[O-])ccc2oc1=O	Gal4-VP16 FLuc 5µM, RORgamma inh 7.9µM, TrxR1 inh inconclusive
CC(C)(C)c1ccc(C(=O)NCCC(=O)NNC(=O)COc2ccc(F)cc2)cc1	none (no result: Gal4-VP16 FLuc, RORgamma inh, GALK inhibitor, Coupling enz)
c1ccc2c(c1)Cc1cc3cc4c(cc3nc1-2)OCO4	Gal4-VP16 FLuc 2.2µM, RORgamma inh 2.2µM (no result: TrxR1 substrate, GALK inhibitor, TrxR1 inh)
COc1ccc(-n2cc(-c3ccccc3)c3c(NCc4cccc(Cl)c4)ncnc32)cc1	none (no result: Gal4-VP16 FLuc, RORgamma inh, GALK inhibitor, Coupling enz)
Cc1cc(Cl)ccc1NC(=S)NCCC(c1ccccc1)c1ccccc1	Gal4-VP16 FLuc 6.3µM, RORgamma inh 7.1µM
O=C(CN1C(=O)NC(c2ccccc2)(c2ccccc2)C1=O)N1CCCCC1	none (no result: Gal4-VP16 FLuc, RORgamma inh, GALK inhibitor, Coupling enz)
COc1cc(C2CC(=O)Oc3cc(C)c(Cl)c(C)c32)cc(OC)c1OC (stereo unspecified)	none (no result: Gal4-VP16 FLuc, RORgamma inh, GALK inhibitor, Coupling enz)
CCCCNC(=O)CN(CCc1ccccc1)S(C)(=O)=O	none
Cc1ccc(/C=C(\C#N)C(=O)Nc2ccc(Br)cc2)o1	none (no result: Gal4-VP16 FLuc, RORgamma inh, GALK inhibitor, Coupling enz)
C=CCn1c(=O)c2c(nc(Br)n2Cc2ccccc2Cl)n(C)c1=O	none (no result: GALK inhibitor)
COc1ccc(C(=O)/C=C/c2cn(CC(O)CN3CCCCCC3)c3ccccc23)cc1OC (stereo unspecified)	TrxR1 inh 40µM (no result: Gal4-VP16 FLuc, RORgamma inh, GALK inhibitor, Coupling enz)
CC(C)Cc1nnc(NC(=O)c2cc(-c3ccncc3)nc3ccccc23)s1	none
Cc1ccc(-c2cc3c(n2-c2ccc(C(=O)O)cc2)CCCC3=O)cc1	none
Nc1ccn(CC(=O)NCc2ccccn2)c(=O)n1	none (no result: Gal4-VP16 FLuc, RORgamma inh, GALK inhibitor, Coupling enz)
Oc1ccc(-c2csc(Nc3ccccn3)n2)c(O)c1	Gal4-VP16 FLuc inconclusive, RORgamma inh 11.2µM
O=C(N/N=C/c1cc(Cl)ccc1O)c1ccncc1	Gal4-VP16 FLuc inconclusive, RORgamma inh 3.2µM
CCn1nc(NC(=O)c2ccncc2)c2cc3cccc(C)c3nc21	none
Cc1c(Cl)cccc1NC(=S)NCc1ccco1	Gal4-VP16 FLuc inconclusive, RORgamma inh 5µM
